Test systems include EPHA4; EPHA5; EPHA6; EPHA7; EPHA8; EPHB1; EPHB2; EPHB3; EPHB4; EPHB6; ERBB2; ERBB3; ERBB4; ERN1.
What all share (settings): n = 1
A further assay has as its system T1, ERK1.
T1 construct: gene MAPK3

The subject of another assay is T2, ERK2.
T2 construct: gene MAPK1

A further assay has as its system T3, ERK3.
T3 construct: gene MAPK6

The test system of another assay is T4, ERK4.
T4 construct: gene MAPK4

Another assay deals with T5, ERK5.
T5 construct: gene MAPK7

Another assay relates to T6, ERK8.
T6 construct: gene MAPK15

[1] abbreviates: concentration: 1 μM, replicates: in singlicate.

Read-outs that look alike come from different tables or passages of the source.
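Also: KINOMEscan kinase panel screen.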

As for `COc1ccc(C2=C(Nc3cccc(C(=O)O)c3)C(=O)NC2=O)cc1` [SB-390765], the “%Inh” value in the assay on EPHA4 (setting [1]) was 21%; in the assay on EPHA5 (setting [1]), 7%; with EPHA6 (setting [1]), 16%; in the assay on EPHA7 (setting [1]), 0%; with EPHA8 (setting [1]) it was 10%; in the assay with EPHB1 (setting [1]), 5%. Also, the “%Inh” value was 9% in the assay on EPHB2 (setting [1]); 20% with EPHB3 (setting [1]); 9% with EPHB4 (setting [1]); 19% in the assay on EPHB6 (setting [1]); 0% with ERBB2 (setting [1]); 0% in the assay on ERBB3 (setting [1]). Also, the “%Inh” value in the assay on ERBB4 (setting [1]) is given as 0%; in the assay on ERK1 (setting [1]), 0%; in the assay on ERK2 (setting [1]) it was 7%; with ERK3 (setting [1]), 19%; with ERK4 (setting [1]) it was 1%; in the assay with ERK5 (setting [1]), 10%. Besides, the “%Inh” value with ERK8 (setting [1]) was 7%; with ERN1 (setting [1]) it was 21%.

With `Cc1ccc(NC(=O)Nc2cccc(C(F)(F)F)c2)cc1` [GSK955403], the “%Inh” value in the assay with EPHA4 (1 µM) is on record as 6%; in the assay with EPHA5 (1 µM), 0%; in the assay with EPHA6 (1 µM), 0%; in the assay with EPHA7 (1 µM), 2%; with EPHA8 (1 µM), 3%; in the assay with EPHB1 (1 µM) it was 5%. The “%Inh” value in the assay on EPHB2 (1 µM) is reported as 3%; in the assay on EPHB3 (1 µM), 0%; in the assay with EPHB4 (1 µM), 0%; in the assay on EPHB6 (1 µM), 21%; in the assay on ERBB2 (1 µM) it was 0%; in the assay with ERBB3 (1 µM), 17%. For the same compound, the “%Inh” value was determined as 0% in the assay on ERBB4 (1 µM); 0% with ERK1 (1 µM); 0% in the assay on ERK2 (1 µM); 0% in the assay with ERK3 (1 µM); 0% in the assay with ERK4 (1 µM); 5% in the assay on ERK5 (1 µM). The “%Inh” value in the assay with ERK8 (1 µM) and in the assay on ERN1 (1 µM) was 0% each time.

For `CCn1c(-c2ccccn2)nc2cnccc21` [SB-736398], the “%Inh” value in the assay with EPHA4 (setting [1]) is given as 23%; in the assay on EPHA5 (setting [1]), 0%; in the assay on EPHA6 (setting [1]), 7%; with EPHA7 (setting [1]), 0%; with EPHA8 (setting [1]), 5%; with EPHB1 (setting [1]), 0%. For the same compound, the “%Inh” value with EPHB2 (setting [1]) was determined as 0%; with EPHB3 (setting [1]), 12%; in the assay on EPHB4 (setting [1]), 35%; in the assay on EPHB6 (setting [1]) it was 0%; in the assay with ERBB2 (setting [1]), 26%; with ERBB3 (setting [1]) it was 14%. Also, the “%Inh” value is on record as 0% in the assay on ERBB4 (setting [1]); 11% in the assay with ERK1 (setting [1]); 0% in the assay on ERK2 (setting [1]); 14% with ERK3 (setting [1]); 6% with ERK4 (setting [1]); 5% in the assay with ERK5 (setting [1]). Besides, the “%Inh” value came out at 37% with ERK8 (setting [1]) and 0% with ERN1 (setting [1]).

Consider `CN1C(=O)C(Nc2ccc(Cl)c(C(=O)O)c2)=C(c2ccc(Cl)cc2)C1=O` [SB-404290], for which the “%Inh” value in the assay with EPHA4 (setting [1]) is 1%; in the assay on EPHA5 (setting [1]) it was 0%; in the assay with EPHA6 (setting [1]), 2%; in the assay with EPHA7 (setting [1]), 2%; in the assay with EPHA8 (setting [1]), 19%; in the assay on EPHB1 (setting [1]), 9%. In addition, the “%Inh” value in the assay with EPHB2 (setting [1]) was found to be 0%; in the assay on EPHB3 (setting [1]), 7%; in the assay with EPHB4 (setting [1]) it was 0%; in the assay on EPHB6 (setting [1]), 28%; with ERBB2 (setting [1]) it was 0%; in the assay on ERBB3 (setting [1]) it was 0%. In addition, the “%Inh” value in the assay with ERBB4 (setting [1]) is on record as 8%; in the assay on ERK1 (setting [1]) it was 0%; with ERK2 (setting [1]), 0%; in the assay on ERK3 (setting [1]), 0%; in the assay on ERK4 (setting [1]) it was 0%; in the assay with ERK5 (setting [1]), 1%. Moreover, the “%Inh” value with ERK8 (setting [1]) and in the assay with ERN1 (setting [1]) was 0% throughout.

With `Cc1cc(NCC(c2ccccc2)c2ccccc2)nc(NCc2ccc(C(F)(F)F)cc2)n1` [GW497681], the “%Inh” value with EPHA4 (setting [1]) is 0%; in the assay with EPHA5 (setting [1]) it was 0%; with EPHA6 (setting [1]), 0%; in the assay on EPHA7 (setting [1]), 7%; in the assay on EPHA8 (setting [1]) it was 6%; in the assay on EPHB1 (setting [1]), 0%. In addition, the “%Inh” value in the assay on EPHB2 (setting [1]) amounted to 0%; in the assay with EPHB3 (setting [1]), 0%; in the assay on EPHB4 (setting [1]) it was 7%; with EPHB6 (setting [1]), 8%; in the assay with ERBB2 (setting [1]) it was 21%; in the assay with ERBB3 (setting [1]), 1%. Further, the “%Inh” value in the assay on ERBB4 (setting [1]) turned out to be 27%; in the assay with ERK1 (setting [1]), 0%; with ERK2 (setting [1]) it was 0%; in the assay with ERK3 (setting [1]), 0%; in the assay on ERK4 (setting [1]), 5%; in the assay with ERK5 (setting [1]) it was 0%. The “%Inh” value with ERK8 (setting [1]) and with ERN1 (setting [1]) was 0% each time.

As to `CS(=O)(=O)c1ccc(-c2c(-c3ncn[nH]3)sc(N3CCOCC3)c2C#N)cc1`, the “%Inh” value in the assay on EPHA4 (setting [1]) was found to be 27%; with EPHA5 (setting [1]) it was 27%; in the assay with EPHA6 (setting [1]), 32%; in the assay with EPHA7 (setting [1]) it was 0%; in the assay on EPHA8 (setting [1]) it was 0%; in the assay on EPHB1 (setting [1]) it was 6%. The “%Inh” value in the assay with EPHB2 (setting [1]) turned out to be 0%; in the assay on EPHB3 (setting [1]), 36%; with EPHB4 (setting [1]), 42%; in the assay on EPHB6 (setting [1]) it was 17%; in the assay on ERBB2 (setting [1]), 41%; in the assay with ERBB3 (setting [1]) it was 13%. Besides, the “%Inh” value with ERBB4 (setting [1]) amounted to 12%; in the assay with ERK1 (setting [1]), 0%; in the assay with ERK2 (setting [1]) it was 37%; in the assay on ERK3 (setting [1]), 25%; in the assay with ERK4 (setting [1]) it was 12%; with ERK5 (setting [1]), 0%. Also, the “%Inh” value in the assay with ERK8 (setting [1]) stood at 10%; in the assay with ERN1 (setting [1]), 21%.

Take `CC(C)(C)c1ccc(C(=O)Nc2cn3cc(-c4cccnc4)ccc3n2)cc1`: the “%Inh” value in the assay on EPHA4 (setting [1]) was 25%; in the assay with EPHA5 (setting [1]), 13%; in the assay on EPHA6 (setting [1]), 29%; in the assay with EPHA7 (setting [1]) it was 4%; in the assay with EPHA8 (setting [1]) it was 8%; in the assay with EPHB1 (setting [1]) it was 19%. The “%Inh” value in the assay on EPHB2 (setting [1]) is 4%; with EPHB3 (setting [1]), 26%; with EPHB4 (setting [1]) it was 16%; in the assay on EPHB6 (setting [1]), 28%; in the assay with ERBB2 (setting [1]) it was 34%; with ERBB3 (setting [1]) it was 0%. Further, the “%Inh” value with ERBB4 (setting [1]) is listed as 1%; in the assay with ERK1 (setting [1]), 0%; in the assay with ERK2 (setting [1]) it was 18%; with ERK3 (setting [1]), 14%; with ERK4 (setting [1]) it was 23%; in the assay on ERK5 (setting [1]) it was 20%. Besides, the figures for the “%Inh” value in the assay on ERK8 (setting [1]) and in the assay on ERN1 (setting [1]) were 16% and 12%, respectively.

The values above are taken from publication PMC5540273 (PLoS ONE, 2017).
